This note sets out measurements from PubChem BioAssay (NCATS).

Inconclusive results are not listed. Activity calls are given as the source filed them. Calls follow the shape of the dose curve; as a rule, active = well fitted curve in the direction sought with a large enough effect; inconclusive = small, poorly fitted or top-dose-only effect, or another doubt; inactive = no such curve, though single readings can be large; an effect the other way counts as inactive or inconclusive.

In test [1] the target is Lysine-specific demethylase 5B (Homo sapiens) (UniProt Q9UGL1). Kind of test: Optimization screen for KDM5B Histone Demethylases FDH coupled qHTS against the LOPAC library (AID 1347166). A digest of the protocol:
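KDM5BDeltaAP (200nM final) in 50mM HEPES pH 7.5, 0.01% Tween-20 was preincubated with compound for 10 min at room temperature. A substrate mix of 12.5uM H3K4Me3, 25uM a-ketoglutarate, ascorbate, Fe2+, NAD+ and formaldehyde dehydrogenase was then added. NADH fluorescence (340/450 nm) was read initially and after 30 min.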

Test [2] in a line: qHTS to identify inhibitors of the type 1 interferon - major histocompatibility complex class I in skeletal muscle: primary screen against the NCATS LOPAC collection (AID 1347405).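 Also: human myoblasts with HiBiT tag on endogenous HLA-B stimulated by IFN-beta; lytic HiBiT luminescence reporting HLA-B protein level.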 Also: potency is read from the fitted curve at half-maximal effect. A digest of the protocol: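 First, engineered myoblasts carrying HLA-B-HiBiT were seeded in medium lacking dexamethasone with 4 ng/ml IFN-beta. After 1 hr, compounds were pinned in (top 46 uM final, 7 points). After 24 hrs at 37 C, luminescence was measured following 10 min lysis.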

A short description of test [3]: qHTS to identify inhibitors of the type 1 interferon - major histocompatibility complex class I in skeletal muscle: primary screen against the NCATS Pharmaceutical Collection (AID 1347407).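 Also: luminescence of HiBiT knocked into endogenous HLA-B as interferon-induced MHC class I level.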 Also: potency is read from the fitted curve at half-maximal effect. A digest of the protocol: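 A qHTS format is used: 8-point, 1:5 compound series with 46 uM top final concentration, applied alongside 4 ng/ml IFN-beta to HLA-B*08:01-HiBiT knock-in myoblasts. Luminescence is measured after 24 h treatment.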

A short description of test [4]: qHTS for inhibitors of adenylyl cyclases using a fission yeast platform: a pilot screen against the NCATS LOPAC library (AID 1347410). In outline:
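Inhibition of GNAS-stimulated AC9 activity in S. pombe was inferred from derepression of a PKA-repressed fbp1-GFP reporter, measured as cytometric fluorescence after 18 h at 30C with compounds at up to 57 µM.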

Test [5] concerns the target Protein phosphatase 1D (Homo sapiens) (UniProt O15297). Kind of test: RapidFire Mass Spectrometry qHTS Assay for Modulators of WT P53-Induced Phosphatase 1 (WIP1) (AID 1347424).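 Also: amount of dephosphorylated VEPPL-S-QETFS peptide product formed by WIP1; series mostly up to about 63 µM.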 In outline: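 Mass-spectrometric measurement of dephosphorylated peptide after a 5 min room-temperature reaction of 10 nM WIP1 with 2 uM phosphopeptide, following 1 h compound preincubation in 30 mM MgCl2 buffer.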
In general terms: Quantitative high-throughput screening tests each substance at several concentrations.

A short description of test [6]: Validation qHTS assay for inhibitors of Activation Induced Cytidine Deaminase (AID): UDG Counterscreen signal (AID 1347427). In outline: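 Fluorescence at 560 nm excitation, 665 nm emission reports UDG signal after 250 mM NaOH (2x) addition and 30 min. Enzymes (AID 1 uM, UDG 2 U/mL, at 4/3x) preincubated 10 min with compound, then 4 h with 4x 250 nM DJC20/DJC23 substrate at room temperature.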

Test [7] addresses Single-stranded DNA cytosine deaminase (Homo sapiens) (UniProt Q9GZX7). The test can be described thus: Validation qHTS assay for inhibitors of Activation Induced Cytidine Deaminase (AID): AID signal (AID 1347429). A digest of the protocol:
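Steps: dispense AID with UDG; pin-transfer compound up to 114 uM final; add DJC20/DJC23 substrate and hold 4 hr at room temperature; add NaOH, hold 30 min; read FRET signal (540/590 nm).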

Test [8] is described as follows: Primary qHTS for inhibitors of La Crosse Virus (LACV) - induced cell death in SH-SY5Y cells (AID 1508616).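 Also: top concentration of the series differs between compounds; higher means more rescue of cells from virus-induced death.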 A digest of the protocol: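 SH-SY5Y, 6000 cells/well; cpd via pin tool in DMSO; LACV 0.01 MOI; 6 d 37C 5% CO2; ATPLite, 5 min RT; luminescence normalized to ±virus DMSO controls.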
For test [9], the target named is Calcium and integrin-binding protein 1 (Homo sapiens) (UniProt Q99828). The test can be described thus: Validation qHTS for Identification of Calcium Integrin Binding protein 1 (CIB1) Competitor (AID 1508618). A digest of the protocol: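 Fluorescence polarization with 1 uM CIB1-GST and 100 nM FITC-alphaIIb peptide in HEPES pH 7.4, NaCl, 5 mM CaCl2, Tween20. Compounds at up to 114 uM final, preincubated with protein 15 min; read after 15 min more at RT.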
Calcium and integrin-binding protein 1 (Homo sapiens), sequence (Q99828 whole entry, looked up): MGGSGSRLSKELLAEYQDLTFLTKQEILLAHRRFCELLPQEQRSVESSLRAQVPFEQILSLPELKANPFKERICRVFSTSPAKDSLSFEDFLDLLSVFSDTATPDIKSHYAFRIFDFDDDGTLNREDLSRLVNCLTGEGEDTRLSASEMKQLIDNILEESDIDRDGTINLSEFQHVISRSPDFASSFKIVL

Test [10] has the same target. The test can be described thus: Primary qHTS for Identification of Calcium Integrin Binding Protein 1 (CIB1) Competitor (AID 1508620).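 Also: GST tagged CIB1 binding a fluorescein labelled alphaIIb integrin peptide tracer; top concentration of the series differs between compounds.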 A digest of the protocol: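 Fluorescence polarization competition: CIB1-GST (1 uM final) preincubated with compound 15 min at room temperature, then FITC-labeled alphaIIb peptide (100 nM final) added for another 15 min. Polarization read at Ex 480/Em 540.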

Test [11] is described as follows: Confirmatory qHTS for small molecule stabilizers of the endoplasmic reticulum resident proteome: Secreted ER Calcium Modulated Protein (SERCaMP) assay (AID 1508628). Also: potency is read from the fitted curve at half-maximal effect; nearly all actives have a fitted effect of over 40% in size. In outline: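 Reporter secretion upon ER calcium depletion (100 nM thapsigargin, 4 h, 37C) is measured as medium luminescence with coelenterazine, after 16 h compound pretreatment of SH-SY5Y-GLuc-SERCaMP cells; primary at three concentrations up to 38.3 uM, follow-up at 11 (up to 76.6 uM).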

The target of test [12] is Protein phosphatase 1D (Homo sapiens) (UniProt O15297). Kind of test: Rhodamine-PBP qHTS Assay for Modulators of WT P53-Induced Phosphatase 1 (WIP1) (AID 1347425). A digest of the protocol:
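WIP1 (5 nM final) was preincubated with compound for 1 hour at room temperature. It then dephosphorylated 10 uM VEPPL-pS-QETFS peptide in Tris-HCl pH 7.5 with 30 mM MgCl2. Released Pi was detected by 10 uM Rh-PBP fluorescence (ex 525/em 598 nm) read at 1-min intervals for 11 min, as delta f1 - f0.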

Single-stranded DNA cytosine deaminase (Homo sapiens), sequence (Q9GZX7 whole entry, looked up): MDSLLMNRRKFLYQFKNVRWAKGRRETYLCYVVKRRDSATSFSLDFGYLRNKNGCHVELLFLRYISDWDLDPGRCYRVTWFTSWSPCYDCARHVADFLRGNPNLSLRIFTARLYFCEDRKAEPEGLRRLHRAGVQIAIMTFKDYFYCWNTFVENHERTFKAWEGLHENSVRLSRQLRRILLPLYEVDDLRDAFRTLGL
Lysine-specific demethylase 5B (Homo sapiens), sequence (Q9UGL1 whole entry, looked up): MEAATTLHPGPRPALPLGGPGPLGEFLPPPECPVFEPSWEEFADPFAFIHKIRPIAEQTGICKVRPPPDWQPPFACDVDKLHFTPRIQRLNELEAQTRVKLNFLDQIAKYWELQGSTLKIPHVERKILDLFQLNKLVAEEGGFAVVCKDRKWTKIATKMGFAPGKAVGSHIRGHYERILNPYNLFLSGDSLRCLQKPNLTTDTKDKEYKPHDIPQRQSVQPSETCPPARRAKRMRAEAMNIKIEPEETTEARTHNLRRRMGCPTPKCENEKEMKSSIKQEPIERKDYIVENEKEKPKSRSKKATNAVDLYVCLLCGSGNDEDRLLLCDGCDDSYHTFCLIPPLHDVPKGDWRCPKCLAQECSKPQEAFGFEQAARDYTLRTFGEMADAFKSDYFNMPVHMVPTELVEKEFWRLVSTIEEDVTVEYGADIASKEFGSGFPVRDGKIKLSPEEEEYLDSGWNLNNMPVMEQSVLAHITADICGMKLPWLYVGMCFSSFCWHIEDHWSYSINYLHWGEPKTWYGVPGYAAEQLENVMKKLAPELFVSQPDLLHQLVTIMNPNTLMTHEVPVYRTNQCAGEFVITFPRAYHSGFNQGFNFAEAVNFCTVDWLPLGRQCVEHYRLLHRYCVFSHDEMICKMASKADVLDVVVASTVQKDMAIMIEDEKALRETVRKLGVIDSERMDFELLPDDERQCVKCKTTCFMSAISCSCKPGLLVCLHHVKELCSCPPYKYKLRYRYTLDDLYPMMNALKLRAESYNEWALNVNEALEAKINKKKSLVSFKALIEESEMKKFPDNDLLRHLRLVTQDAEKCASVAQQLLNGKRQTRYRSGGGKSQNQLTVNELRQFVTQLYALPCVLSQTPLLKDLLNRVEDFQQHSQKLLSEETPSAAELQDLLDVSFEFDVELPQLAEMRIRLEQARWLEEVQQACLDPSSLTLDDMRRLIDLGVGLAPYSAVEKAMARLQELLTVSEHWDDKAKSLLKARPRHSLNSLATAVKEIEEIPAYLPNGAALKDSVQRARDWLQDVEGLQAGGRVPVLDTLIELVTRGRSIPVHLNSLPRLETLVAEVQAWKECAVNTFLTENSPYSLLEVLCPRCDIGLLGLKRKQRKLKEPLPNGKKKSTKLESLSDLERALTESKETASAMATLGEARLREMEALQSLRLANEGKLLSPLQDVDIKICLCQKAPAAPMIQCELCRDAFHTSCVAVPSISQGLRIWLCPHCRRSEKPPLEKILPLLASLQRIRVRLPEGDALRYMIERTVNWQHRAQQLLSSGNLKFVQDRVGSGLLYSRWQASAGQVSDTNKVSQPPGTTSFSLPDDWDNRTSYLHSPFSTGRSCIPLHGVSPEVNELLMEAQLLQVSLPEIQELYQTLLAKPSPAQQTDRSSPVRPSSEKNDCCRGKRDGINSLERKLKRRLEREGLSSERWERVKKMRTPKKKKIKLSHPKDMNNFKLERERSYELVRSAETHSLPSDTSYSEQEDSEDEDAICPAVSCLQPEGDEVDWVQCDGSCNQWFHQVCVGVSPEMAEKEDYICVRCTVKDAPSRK
Protein phosphatase 1D (Homo sapiens), sequence (O15297 whole entry, looked up): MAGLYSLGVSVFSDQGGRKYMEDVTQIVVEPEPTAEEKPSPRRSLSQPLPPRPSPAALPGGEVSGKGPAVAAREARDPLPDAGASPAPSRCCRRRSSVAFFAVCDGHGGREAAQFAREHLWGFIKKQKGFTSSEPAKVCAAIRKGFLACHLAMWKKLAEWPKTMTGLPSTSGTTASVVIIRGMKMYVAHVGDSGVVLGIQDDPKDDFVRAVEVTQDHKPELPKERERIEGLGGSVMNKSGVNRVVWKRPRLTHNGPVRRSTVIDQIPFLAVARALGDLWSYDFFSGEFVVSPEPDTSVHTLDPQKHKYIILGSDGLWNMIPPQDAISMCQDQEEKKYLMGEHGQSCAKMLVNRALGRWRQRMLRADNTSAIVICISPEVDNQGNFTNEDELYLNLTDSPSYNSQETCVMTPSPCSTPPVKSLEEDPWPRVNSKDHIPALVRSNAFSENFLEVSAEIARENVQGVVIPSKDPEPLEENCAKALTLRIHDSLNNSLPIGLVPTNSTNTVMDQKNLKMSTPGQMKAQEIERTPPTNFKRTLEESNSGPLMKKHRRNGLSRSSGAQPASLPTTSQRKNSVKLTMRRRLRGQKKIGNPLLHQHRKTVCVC

Turning to `CC(C(=O)O)c1ccc(CC2CCCC2=O)cc1` (configuration not stated), the Potency entry in [1], in [2], in test [3], in test [5], in test [7] and in test [8] was “inactive” in each case. Also, the Potency result in test [10] is “inactive”. Besides, the molecule was classed as inactive in test [4], in [6] and in test [9].

On to `CCN(CC)CCCN(c1ccccc1)C1Cc2ccccc2C1`, for which the Potency result in test [1], in test [2], in test [3], in test [5], in [7] and in [8] was “inactive” each time. The call in test [4], in test [6] and in test [9] was inactive. Also, the Potency in [11] was 39.8 µM (active).

`FC(F)(F)c1ccccc1-n1ccnc1`: the Potency entry in test [1], in test [2], in test [3], in [5], in test [7] and in test [8] was “inactive” in each case. Besides, in test [10], the Potency result was “inactive”. The molecule was called inactive in [4], in [6] and in test [9].

As for `CC(C)(C)NCC(O)c1cc(O)cc(O)c1` (configuration not stated), the Potency result in test [1], in test [2], in [3], in [5], in [7] and in test [8] was “inactive” each time. For the same molecule, in test [10], the Potency result was “inactive”. Besides, the outcome in test [4], in [6] and in test [9] was inactive.

In the case of `COC(=O)[C@@H](N)Cc1ccc(O)c(O)c1`, the Potency entry in test [2], in test [3], in test [5], in [7], in test [8] and in test [10] was “inactive” throughout. Further, the result in test [4], in test [12] and in test [6] was inactive. In addition, the Potency in test [11] was 35.5 µM (active).

`COc1cc2c(cc1OC)-c1cc(=Nc3c(C)cc(C)cc3C)n(C)c(=O)n1CC2`: the Potency entry in test [1], in test [5], in test [7], in [8] and in test [10] was “inactive” each time. For the same molecule, the outcome in test [4], in test [12], in test [6] and in [9] was inactive.

On to `CCN(CC)CCOCCOC(=O)C1(c2ccccc2)CCCC1`, for which the Potency result in test [2], in test [3], in [5], in [7], in [8] and in test [10] was “inactive” in each case. Also, the molecule was classed as inactive in test [4], in test [12], in test [6] and in test [9].

For `COCC(=O)O[C@]1(CCN(C)CCCc2nc3ccccc3[nH]2)CCc2cc(F)ccc2[C@@H]1C(C)C`, the Potency result in [1], in test [5], in test [7], in test [8] and in test [10] was “inactive” each time. In addition, the call in test [4], in [12], in [6] and in test [9] was inactive.

In the case of `CN(C(=O)CCCOc1ccc2[nH]c(=O)ccc2c1)C1CCCCC1`, the Potency result in test [2], in [3], in test [5], in test [7], in [8] and in [10] was “inactive” each time. Also, the result in test [4], in test [6] and in test [9] was inactive.

With `C[C@]12C=CC(=O)C=C1CC[C@H]1[C@@H]3C[C@@H](O)[C@](O)(C(=O)CO)[C@@]3(C)C[C@H](O)[C@@]12F`, the Potency entry in [1], in test [5], in test [7] and in [8] was “inactive” each time. Also, the result in test [4] and in [6] was inactive.

On to `CC(C)COCC(CN(Cc1ccccc1)c1ccccc1)N1CCCC1` (configuration not stated), for which the Potency result in test [2], in test [3], in test [5], in test [7], in test [8] and in test [10] was “inactive” throughout. Also, the result in [4], in [12], in [6] and in test [9] was inactive.

For the molecule `CCN1CCC[C@H]1CNC(=O)c1c(O)c(Cl)cc(Cl)c1OC`, the Potency entry in test [2], in [3], in test [5], in test [7], in [8] and in test [10] was “inactive” throughout. Moreover, the molecule was classed as inactive in test [4], in test [6] and in test [9].

Take `NC(N)=N/N=C/c1c(Cl)cccc1Cl`: the Potency result in test [1], in [2], in [5], in test [7], in test [8] and in [10] was “inactive” each time. Moreover, the outcome in test [4], in [12], in test [6] and in [9] was inactive.

On to `Cc1nnc(SCC2=C(C(=O)O)N3C(=O)[C@@H](NC(=O)Cn4cnnn4)[C@H]3SC2)s1`, for which the Potency result in test [1], in test [5] and in test [8] was “inactive” each time. Further, the call in test [4] and in test [12] was inactive.

As for `COC(=O)C1=C(C)NC(C)=C(C(=O)OC(C)(C)CN(C)CCC(c2ccccc2)c2ccccc2)C1c1cccc([N+](=O)[O-])c1` (configuration not stated), the Potency entry in [1], in [5], in [7], in [8] and in [10] was “inactive” throughout. The result in test [4], in test [12], in test [6] and in [9] was inactive.

In the case of `O=C1NCN(c2ccccc2)C12CCN(CCCC(c1ccc(F)cc1)c1ccc(F)cc1)CC2`, the Potency entry in [1], in test [5], in [7] and in test [8] was “inactive” throughout. In addition, the Potency in [3] was 18.7 µM (active). Further, the call in test [4], in test [12] and in test [6] was inactive.

On to `CCOC(=O)C1=C(C)NC(C)=C(C(=O)OC)C1c1cccc([N+](=O)[O-])c1` (configuration not stated), for which the Potency entry in test [1], in [5], in test [7], in test [8] and in test [10] was “inactive” throughout. In addition, the Potency in test [2] is 12.6 µM (active). Besides, the molecule was called inactive in test [4] and in test [6].
